Here are results for 56 compounds from PubChem BioAssay (Tox21).

Inconclusive results are not listed. Where a call stands in place of a potency, no number is given. Activity calls are given as the source filed them. Calls follow the shape of the dose curve; as a rule, active = well fitted cell-killing curve with a large enough effect in the repeat runs; inconclusive = weak or mixed curves, or effect the other way; inactive = flat fitted curve, though single readings scatter.

Experiment [1] is described as follows: cAMP Responsive Elements (CRE) small molecule antagonists, cell-based qHTS assay: qHTS cell viability counter screen (AID 2060913). Also: nearly all actives have a fitted effect of over 40% in size. The method in brief:
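Cytotoxicity counter screen multiplexed with the CRE-bla antagonist read: HEK293T cells in DMEM with dialyzed FBS and 25 mM HEPES were treated 3 hrs under 0.25 uM final NKH477, then viability measured by CellTiter-Glo luminescence.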
For orientation: In qHTS, concentration-response curves come from the screen itself.

Experiment [2] is described as follows: cAMP Responsive Elements (CRE) small molecule agonists, cell-based qHTS assay: qHTS cell viability counter screen (AID 2060914).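 Also: viability read after 3 h of compound exposure; nearly all actives have a fitted effect of over 50% in size.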 In outline:
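Cytotoxicity counter screen multiplexed with the CRE-bla reporter assay in HEK 293T cells: 3 h compound exposure at 37 °C, followed by CellTiter-Glo luminescence measured in the same wells.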

As to `OCCCCCCO`, the Potency result in experiment [1] and in experiment [2] was “inactive” in each case.
On to `Cc1ccc(C)c(O)c1`, for which the Potency result in experiment [1] and in experiment [2] was “inactive” throughout.
`Brc1cc(-c2ccc(Br)c(Br)c2Br)cc(Br)c1Br`: the Potency entry in experiment [1] and in experiment [2] was “inactive” each time.
With `CCCCCCCCCCCCCC(=O)OC`, the Potency entry in experiment [1] and in experiment [2] was “inactive” in each case.
Turning to `CC(C)(C)c1cc(CO)cc(C(C)(C)C)c1O`, the Potency result in experiment [1] and in experiment [2] was “inactive” throughout.
On to `CCn1cc(C(=O)O)c(=O)c2cc(F)c(N3CCNCC3)nc21`, for which the Potency result in experiment [1] and in experiment [2] was “inactive” in each case.
Turning to `O=Nc1ccc(NO)cc1`, the Potency result in experiment [1] and in experiment [2] was “inactive” each time.
As to `NCCO`, the Potency entry in experiment [1] and in experiment [2] was “inactive” in each case.
`CC(C)Nc1ccc(NC(C)C)c2c1C(=O)c1ccccc1C2=O`: the Potency result in experiment [1] and in experiment [2] was “inactive” in each case.
For the compound `COC(=O)/C=C\C(=O)O`, the Potency result in experiment [1] and in experiment [2] was “inactive” each time.
Turning to `CCCC/C=C\CCCCCCCCCC=O`, the Potency result in experiment [1] and in experiment [2] was “inactive” each time.
On to `CC1CC(O)CC(C)(C)C1` (configuration not stated), for which the Potency result in experiment [1] and in experiment [2] was “inactive” throughout.
For `CCOC(=O)C(=O)CCc1ccccc1`, the Potency result in experiment [1] and in experiment [2] was “inactive” throughout.
Turning to `CCCCOCCOC(=O)c1ccccc1C(=O)OCCOCCCC`, the Potency result in experiment [1] and in experiment [2] was “inactive” each time.
`CC(=O)Nc1ccccc1C`: the Potency entry in experiment [1] and in experiment [2] was “inactive” each time.
For the compound `CS(=O)(=O)OCCCCOS(C)(=O)=O`, the Potency result in experiment [1] and in experiment [2] was “inactive” in each case.
Take `CC(COc1ccc(C(C)(C)C)cc1)OS(=O)OCCCl` (configuration not stated): the Potency result in experiment [1] and in experiment [2] was “inactive” each time.
As for `CNCCC(Oc1ccccc1OC)c1ccccc1` (configuration not stated), the Potency result in experiment [1] and in experiment [2] was “inactive” each time.
Turning to `CC(N=C(NC#N)Nc1ccncc1)C(C)(C)C` (configuration not stated), the Potency entry in experiment [1] and in experiment [2] was “inactive” throughout.
Turning to `CCCCCCCCN(C)CCCCCCCC`, the Potency result in experiment [1] and in experiment [2] was “inactive” throughout.
As for `CCOc1ccc(O)cc1`, the Potency entry in experiment [1] and in experiment [2] was “inactive” throughout.
For `N#CCc1cccc(C(F)(F)F)c1`, the Potency entry in experiment [1] and in experiment [2] was “inactive” throughout.
As to `CC(=O)C(=O)CC(C)C`, the Potency result in experiment [1] and in experiment [2] was “inactive” in each case.
Turning to `CCOC(=O)Nc1ccc(NCc2ccc(F)cc2)nc1N`, the Potency result in experiment [1] and in experiment [2] was “inactive” throughout.
`CCC(C)c1cc(C(C)(C)C)c(O)c(C(C)(C)C)c1` (configuration not stated): the Potency entry in experiment [1] and in experiment [2] was “inactive” in each case.
`CN(C)Cc1cc(CN(C)C)c(O)c(CN(C)C)c1`: the Potency entry in experiment [1] and in experiment [2] was “inactive” throughout.
Consider `CC(=O)c1sc(C)nc1C`, for which the Potency entry in experiment [1] and in experiment [2] was “inactive” each time.
Consider `CC(=O)c1ccc(S(=O)(=O)NC(=O)NC2CCCCC2)cc1`, for which the Potency entry in experiment [1] and in experiment [2] was “inactive” throughout.
As for `CC(COC(=O)c1ccccc1)OC(=O)c1ccccc1` (configuration not stated), the Potency entry in experiment [1] and in experiment [2] was “inactive” in each case.
For the compound `Cc1c(N)c(=O)n(-c2ccccc2)n1C`, the Potency entry in experiment [1] and in experiment [2] was “inactive” throughout.
For the compound `CC1(C)O[C@@H]2C[C@H]3[C@@H]4C[C@H](F)C5=CC(=O)C=C[C@]5(C)[C@@]4(F)[C@@H](O)C[C@]3(C)[C@]2(C(=O)CO)O1`, the Potency entry in experiment [1] and in experiment [2] was “inactive” throughout.
In the case of `CC1=CCC(C(C)(C)O)CC1` (configuration not stated), the Potency result in experiment [1] and in experiment [2] was “inactive” each time.
With `O=S(=O)(O)c1cccc2ccccc12`, the Potency entry in experiment [1] and in experiment [2] was “inactive” each time.
For the compound `Brc1ccc(Oc2ccc(Br)cc2)cc1`, the Potency result in experiment [1] and in experiment [2] was “inactive” in each case.
Regarding `Cc1ccc(O)c([C@H](CCN(C(C)C)C(C)C)c2ccccc2)c1`, the Potency entry in experiment [1] and in experiment [2] was “inactive” in each case.
On to `CNCCCN1c2ccccc2CCc2ccccc21`, for which the Potency result in experiment [1] and in experiment [2] was “inactive” in each case.
On to `CC/C=C(\C)C=O`, for which the Potency result in experiment [1] and in experiment [2] was “inactive” each time.
For `COc1cc([C@H]2Oc3cc([C@H]4Oc5cc(O)cc(O)c5C(=O)[C@@H]4O)ccc3O[C@@H]2CO)ccc1O`, the Potency result in experiment [1] and in experiment [2] was “inactive” in each case.
On to `O=C1Nc2ccccc2C1(c1ccc(O)cc1)c1ccc(O)cc1`, for which the Potency entry in experiment [1] and in experiment [2] was “inactive” each time.
Take `O=C(NCC(O)CO)c1c(I)c(C(=O)NCC(O)CO)c(I)c(N(CCO)C(=O)CO)c1I` (configuration not stated): the Potency result in experiment [1] and in experiment [2] was “inactive” throughout.
Regarding `CC(=O)O[Si](C)(OC(C)=O)OC(C)=O`, the Potency result in experiment [1] and in experiment [2] was “inactive” in each case.
Consider `CC(=O)OC(C)C[N+](C)(C)C` (configuration not stated), for which the Potency result in experiment [1] and in experiment [2] was “inactive” in each case.
As for `OC(CCN1CCCCC1)(c1ccccc1)C1CC2C=CC1C2` (configuration not stated), the Potency result in experiment [1] and in experiment [2] was “inactive” each time.
As for `CC(=O)Nc1ccc(S(=O)(=O)Nc2ccc([N+](=O)[O-])cc2)cc1`, the Potency entry in experiment [1] and in experiment [2] was “inactive” in each case.
As to `O=C(O)c1ccc(O)c(O)c1`, the Potency result in experiment [1] and in experiment [2] was “inactive” throughout.
Regarding `CC(CC=O)CCCC(C)(C)O` (configuration not stated), the Potency entry in experiment [1] and in experiment [2] was “inactive” in each case.
For `CC1(C)[C@@H](O[C@H]2O[C@H](C(=O)O)[C@@H](O)[C@H](O)[C@H]2O[C@@H]2O[C@H](C(=O)O)[C@@H](O)[C@H](O)[C@H]2O)CC[C@]2(C)[C@H]3C(=O)C=C4[C@@H]5C[C@@](C)(C(=O)O)CC[C@]5(C)CC[C@@]4(C)[C@]3(C)CC[C@@H]12`, the Potency entry in experiment [1] and in experiment [2] was “inactive” each time.
With `CCCCCCCCCCCCSC#N`, the Potency result in experiment [1] and in experiment [2] was “inactive” in each case.
As to `CCCCCCCCOC(C)=O`, the Potency result in experiment [1] and in experiment [2] was “inactive” each time.
With `CC/C=C(\C(=O)N[C@@H]1C(=O)N2C(C(=O)OCOC(=O)C(C)(C)C)=C(COC(N)=O)CS[C@H]12)c1csc(N)n1`, the Potency entry in experiment [1] and in experiment [2] was “inactive” in each case.
On to `COc1cc(NC(=O)CC(C)=O)c(OC)cc1Cl`, for which the Potency entry in experiment [1] and in experiment [2] was “inactive” each time.
On to `CN(C)CCN1CCN(c2cccc(Cl)c2)C1=O`, for which the Potency result in experiment [1] and in experiment [2] was “inactive” in each case.
As to `O=C(NC(Cc1cc(=O)[nH]c2ccccc12)C(=O)O)c1ccc(Cl)cc1` (configuration not stated), the Potency result in experiment [1] and in experiment [2] was “inactive” in each case.
Take `Nc1ccc(S(=O)(=O)Nc2ccc(Cl)nn2)cc1`: the Potency result in experiment [1] and in experiment [2] was “inactive” each time.
Regarding `OCCCCCO`, the Potency result in experiment [1] and in experiment [2] was “inactive” each time.
`COc1ccc2c(c1)C(=O)N(CCc1ccc(S(=O)(=O)NC(=O)NC3CCCCC3)cc1)C(=O)C2(C)C`: the Potency entry in experiment [1] and in experiment [2] was “inactive” throughout.
